From PubChem BioAssay (NCATS)
Where “and” joins values, the source holds several entries; their conditions need not be identical. Equal entries are not always repeated. Inconclusive results are not listed. Calls of active or inactive are those of the source. Unless noted, the call rests on the fitted dose curve; in most records, active means well fitted curve in the direction sought with a large enough effect; inconclusive means small, poorly fitted or top-dose-only effect, or another doubt; inactive means no such curve, though single readings can be large; an effect the other way counts as inactive or inconclusive.

Tests used:
[1] = qHTS assay for small molecule disruptors of the mitochondrial membrane potential - 5 hr assay (AID 651755; calls by dose curve; further: on the % scale 0 is the no-effect control and ±100 the full control effect; nearly all actives have a fitted effect of over 40% in size)
How it was run: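 Membrane-potential dye readout: red aggregate (540 ex/590 em) versus green monomer (490 ex/535 em) fluorescence after 30 min dye loading, following 5 hr compound exposure at 37C of overnight-plated HepG2 cells.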

[2] = target: Tumor necrosis factor (Homo sapiens) (UniProt P01375); assay: qHTS assay to identify small molecules that stimulate Tumor Necrosis Factor-alpha (TNF-alpha) secretion (AID 651757; active means well fitted curve in the direction sought with a large enough effect in the signal ratio; the % refers to the signal ratio; further: 0% is about no effect)
How it was run: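 Secreted TNF-alpha quantified by TR-FRET sandwich of two labeled anti-TNF-alpha antibodies, incubated 3 hr at room temperature. Preceded by 17 hr, 37 C compound treatment of THP-1 cells at 3000 cells/well.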

[3] = qHTS assay to identify small molecules that stimulate interleukin-8 (IL-8) secretion (AID 651758; active means well fitted activation curve with a large enough effect in the signal ratio; the % refers to the signal ratio; further: 0% is about no effect)
How it was run: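 Secreted IL-8 measured homogeneously by TR-FRET (two labelled anti-IL-8 antibodies, 1-3 h at room temperature) after a 16 h, 37 C compound treatment of THP-1 cells at 2000 cells/well.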

[4] = qHTS assay for environmental chemicals that activate the Aryl hydrocarbon Receptor (AhR) signaling pathway (AID 651777); details: 1A2-DRE human hepatoma cells, luciferase, 24 h; activation: stronger effect = higher value; further: % of control where 0% means no effect; nearly all actives have a fitted effect of over 15% in size
How it was run: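 Measured luciferase activity, read 30 min after One-Glo addition at room temperature, from human hepatoma cells bearing a dioxin response element–CYP1A2 promoter reporter and exposed to compound for 24 hr at 37 C.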

[5] = target: Peroxisome proliferator-activated receptor alpha (Homo sapiens) (UniProt Q07869); assay: qHTS assay for small molecule agonists of the peroxisome proliferator-activated receptor alpha (PPARalpha) signaling pathway (AID 651778); details: PathHunter PPARalpha complementation, chemiluminescence, 6 h; stronger effect = higher value; further: % of control where 0% means no effect
How it was run: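 Chemiluminescence from complemented enzyme reported PPARalpha activation in cells after 6 hr of compound treatment at 37 C. The detection reagent was incubated for 60 min at room temperature, and compounds were scored as agonists.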

[6] = target: Nuclear receptor ROR-gamma (Homo sapiens) (UniProt P51449); assay: qHTS assay for small molecule antagonists of the retinoid-related orphan receptor gamma (ROR-gamma) signaling pathway (AID 651802);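 further: CHO cells with doxycycline-induced ROR-gamma expression; luciferase reporter luminescence driven by ROR response element; series mostly up to about 92 µM; on the % scale 0 is the no-effect control and ±100 the full control effect; nearly all actives have a fitted effect of over 60% in size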
How it was run: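 Luminescence (One-Glo, 30 min RT) measured 16 h after compound addition and doxycycline induction at 37C. Reporter: RORE-luciferase under TET-inducible ROR-gamma in CHO cells.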

[7] = qHTS assay for small molecule agonists of the antioxidant response element (ARE) signaling pathway measured by Nrf2-dependant transcriptional activity (AID 720636; active means well fitted curve in the direction sought with a large enough effect in the repeat runs; an effect the other way counts as inactive or inconclusive;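 further: HepG2 cells with an ARE-driven luciferase reporter; % of control where 0% means no effect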)
How it was run: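 In HepG2 cells engineered with an Nrf2-responsive luciferase gene, ARE induction was quantified as luminescence after 16 hr compound treatment at 37 C.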

[8] = qHTS assay for small molecule antagonists of the retinoid-related orphan receptor gamma (ROR-gamma) signaling pathway - cell viability counter screen (AID 720652; active means well fitted curve in the direction sought with a large enough effect in the repeat runs; an effect the other way counts as inactive or inconclusive;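 further: CHO reporter cells with doxycycline-induced ROR-gamma expression; series mostly up to about 92 µM; compound exposure lasted 16 hr before ATP read; on the % scale 0 is the no-effect control and ±100 the full control effect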)
How it was run: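 Cytotoxicity counter screen: intracellular ATP (CellTiter-Glo luminescence) measured in the doxycycline-induced CHO RORE-luciferase reporter line after 16 hr compound exposure at 37 C, 5% CO2.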

[9] = qHTS assay for small molecule agonists of the antioxidant response element (ARE) signaling pathway measured by Nrf2-dependant transcriptional activity - cell viability counter screen (AID 720653; active means well fitted curve in the direction sought with a large enough effect in the repeat runs; an effect the other way counts as inactive or inconclusive; further: on the % scale 0 is the no-effect control and ±100 the full control effect); details: ARE-bla HepG2 viability, CellTiter-Glo ATP luminescence, 16 h; stronger effect = lower value
How it was run: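 Cytotoxicity counter screen: intracellular ATP quantified by CellTiter-Glo luminescence in the same ARE-bla HepG2 plates, after 16 h compound exposure and a 2 h beta-lactamase substrate step.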

[10] = qHTS assay for cell viability of HEK293 cells (AID 743288); details: ATP luminescence (CellTiter-Glo), 18 h, stronger effect = lower value; further: on the % scale 0 is the no-effect control and ±100 the full control effect; nearly all actives have a fitted effect of over 50% in size
How it was run: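 Viable-cell counts were inferred from luciferase-based ATP content in HEK293 cells seeded at 2,000/well, pre-incubated ≥5 h, then dosed with DMSO-solubilised compounds for 18 h at 37 C.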

Chain of Peroxisome proliferator-activated receptor alpha (Homo sapiens) (Q07869 whole entry, looked up): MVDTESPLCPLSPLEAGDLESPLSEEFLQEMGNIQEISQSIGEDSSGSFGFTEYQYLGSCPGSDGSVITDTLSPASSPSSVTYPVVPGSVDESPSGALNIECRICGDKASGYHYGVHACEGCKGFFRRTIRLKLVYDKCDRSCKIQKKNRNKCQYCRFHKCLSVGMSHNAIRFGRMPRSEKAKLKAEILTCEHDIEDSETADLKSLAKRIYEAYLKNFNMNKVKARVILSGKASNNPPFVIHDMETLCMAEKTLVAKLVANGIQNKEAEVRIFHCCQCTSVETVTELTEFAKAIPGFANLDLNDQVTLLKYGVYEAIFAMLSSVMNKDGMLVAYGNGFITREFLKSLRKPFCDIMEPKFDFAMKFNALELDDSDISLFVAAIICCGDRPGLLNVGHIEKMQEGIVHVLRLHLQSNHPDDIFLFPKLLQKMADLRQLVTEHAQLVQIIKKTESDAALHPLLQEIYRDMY
Chain of Nuclear receptor ROR-gamma (Homo sapiens) (P51449 whole entry, looked up): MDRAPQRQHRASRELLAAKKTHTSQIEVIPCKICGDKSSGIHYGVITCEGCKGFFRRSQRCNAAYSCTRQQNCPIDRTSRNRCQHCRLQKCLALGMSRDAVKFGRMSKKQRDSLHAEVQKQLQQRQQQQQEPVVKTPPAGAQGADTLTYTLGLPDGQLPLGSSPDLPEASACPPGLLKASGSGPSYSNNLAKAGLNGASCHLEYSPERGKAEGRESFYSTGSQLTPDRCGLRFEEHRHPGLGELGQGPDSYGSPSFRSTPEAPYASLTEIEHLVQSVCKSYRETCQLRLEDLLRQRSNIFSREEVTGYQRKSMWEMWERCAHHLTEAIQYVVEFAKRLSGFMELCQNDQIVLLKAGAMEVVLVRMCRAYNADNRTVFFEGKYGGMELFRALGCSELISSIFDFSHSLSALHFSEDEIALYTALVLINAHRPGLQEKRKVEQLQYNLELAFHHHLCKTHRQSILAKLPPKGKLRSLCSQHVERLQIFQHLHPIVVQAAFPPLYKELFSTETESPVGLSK
Chain of Tumor necrosis factor (Homo sapiens) (P01375 whole entry, looked up): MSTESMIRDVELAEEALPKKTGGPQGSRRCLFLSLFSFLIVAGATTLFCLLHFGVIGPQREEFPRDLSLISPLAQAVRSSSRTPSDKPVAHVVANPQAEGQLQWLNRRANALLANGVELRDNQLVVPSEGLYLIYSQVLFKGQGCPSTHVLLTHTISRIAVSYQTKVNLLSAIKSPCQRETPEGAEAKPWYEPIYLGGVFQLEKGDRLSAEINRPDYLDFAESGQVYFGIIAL

O=C(O)c1c(Cl)cccc1Cl
inactive: Potency [1] | Potency [2] | Potency [3] | activation [4] -0.92% | max response [5] 0.175% | Potency [6] | outcome [7] | Potency [8] | max response [9] -7.83% | max response [10] -0.226%

CC(C)(C)OC=O
inactive: Potency [1] | Potency [2] | Potency [3] | activation [4] -1.07% | max response [5] -0.442% | Potency [6] | outcome [7] | Potency [8] | max response [9] 9.86% | max response [10] 5.3%

CCC(C)(C)C
inactive: Potency [1] | Potency [2] | Potency [3] | activation [4] -1.03% | max response [5] -1.79% | Potency [6] | outcome [7] | Potency [8] | max response [9] -1.09% | max response [10] -11.7%

O=C(O)CCSSCCC(=O)O
inactive: Potency [1] | Potency [2] | Potency [3] | activation [4] -0.395% | max response [5] -1.98% | Potency [6] | outcome [7] | Potency [8] | max response [9] 0.366% | max response [10] -9.15%

CNc1ccccc1
inactive: Potency [1] | Potency [2] | Potency [3] | activation [4] 1.11% | max response [5] -7.07% | Potency [6] | outcome [7] | Potency [8] | max response [9] -0.57% | max response [10] -6.52%

N#CC1(O)CCCCC1
inactive: Potency [1] | Potency [2] | Potency [3] | activation [4] 2.1% | max response [5] -1.44% | Potency [6] | outcome [7] | Potency [8] | max response [9] 5.72% | max response [10] 1.77%

CC(=O)c1ccccn1
inactive: Potency [1] | Potency [2] | Potency [3] | activation [4] -0.723% | max response [5] 0.325% | Potency [6] | outcome [7] | Potency [8] | max response [9] 5.72% | max response [10] -9.54%

Nc1ccc(F)cc1F
inactive: Potency [1] | Potency [2] | Potency [3] | activation [4] -1.74% | max response [5] 7.65% | Potency [6] | outcome [7] | Potency [8] | max response [9] -3.09% | max response [10] -2.02%

CC(C)C=O
inactive: Potency [1] | Potency [2] | Potency [3] | activation [4] 0.299% | max response [5] -0.412% | Potency [6] | outcome [7] | Potency [8] | max response [9] -2.28% | max response [10] -10.3%

CC1CCC2CC1C2(C)C (stereo not drawn)
inactive: Potency [1] | Potency [2] | Potency [3] | activation [4] -0.275% | max response [5] -3.48% | Potency [6] | outcome [7] | Potency [8] | max response [9] 1.21% | max response [10] -8.03%

OC/C(Br)=C(\Br)CO
inactive: Potency [1] | Potency [2] | Potency [3] | activation [4] -1.6% | max response [5] -6.37% | Potency [6] | outcome [7] | Potency [8] | max response [9] 1.49% | max response [10] 0.0424%

NC(=O)CCCCC(N)=O
inactive: Potency [1] | Potency [2] | Potency [3] | activation [4] -0.919% | max response [5] -1.94% | Potency [6] | outcome [7] | Potency [8] | max response [10] 10.2%

Cc1ccccc1C#N
inactive: Potency [1] | Potency [2] | Potency [3] | activation [4] 3.69% | max response [5] -1.24% | Potency [6] | outcome [7] | Potency [8] | max response [9] -8.58% | max response [10] -0.799%

CCOC(C)(C)C
inactive: Potency [1] | Potency [2] | Potency [3] | activation [4] -0.13% | max response [5] -4.96% | Potency [6] | outcome [7] | Potency [8] | max response [10] 9.83%

O=C(O)c1ccccc1Cl
inactive: Potency [1] | Potency [2] | Potency [3] | activation [4] -2.05% | max response [5] -0.83% | Potency [6] | outcome [7] | Potency [8] | max response [9] -0.91% | max response [10] -4.79%

c1ccsc1
inactive: Potency [1] | Potency [2] | Potency [3] | activation [4] -0.706% | max response [5] -6.32% | Potency [6] | outcome [7] | Potency [8] | max response [9] 9% | max response [10] 6.51%

BrC/C=C/CBr
inactive: Potency [1] | Potency [2] | Potency [3] | activation [4] 0.145% | max response [5] 3.19% | Potency [6] | outcome [7] | Potency [8] | max response [9] -9.49% | max response [10] -11%

CC(C)=CCC/C(C)=C/C=O
inactive: Potency [1] | Potency [2] | Potency [3] | activation [4] 1.06% and -1.3% | max response [5] -4.87% and -0.301% | Potency [6] | outcome [7] | Potency [8] | max response [9] -2.99% and -11.3% | max response [10] -7.6% and -9.91%

CCC(=O)/C=C/C1C(C)=CCCC1(C)C (stereo not drawn)
inactive: Potency [1] | Potency [2] | Potency [3] | activation [4] -0.103% | max response [5] 0.561% | Potency [6] | outcome [7] | Potency [8] | max response [9] 0.358% | max response [10] 0.395%

CCCCCCCCN
inactive: Potency [1] | Potency [2] | Potency [3] | activation [4] 1.65% | max response [5] -3.65% | Potency [6] | outcome [7] | Potency [8] | max response [9] 1.34% | max response [10] -5.63%
